Legend:
Assay in all cases: growth inhibition (% activity, log2 RLU normalised to DMSO / staurosporine); higher = more growth inhibition
Conditions in all cases: 33 µM
DIPGX29 = system: DIPGX29 (H3.3 K27M diffuse intrinsic pontine glioma line)
How it was run: (§1)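 Approved drugs, at a single final concentration of about 33 μM, were applied in triplicate to pHGG cell lines and H9-derived neural stem cells for 7 days at 37 °C, 5% CO2. The growth-inhibition value is the replicate median of log2-transformed CellTiter-Glo luminescence normalised per plate to % activity between solvent and positive control wells.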

DIPGX37 = system: DIPGX37 (H3.3 K27M diffuse intrinsic pontine glioma line)
How it was run: as §1

DIPGX7 = system: DIPGX7 (H3.3 K27M diffuse intrinsic pontine glioma line)
How it was run: as §1

DIPGX9 = system: DIPGX9 (diffuse intrinsic pontine glioma line)
How it was run: as §1

HGGX39 = system: HGGX39 (paediatric high-grade glioma line)
How it was run: as §1

HGGX6 = system: HGGX6 (H3.3 G34R paediatric high-grade glioma line)
How it was run: as §1

HNSC = system: HNSC
How it was run: as §1

SUDIPGIV = system: SUDIPGIV (diffuse intrinsic pontine glioma line)
How it was run: as §1

SUDIPGVI = system: SUDIPGVI (diffuse intrinsic pontine glioma line)
How it was run: as §1

SUDIPGXIII = system: SUDIPGXIII (diffuse intrinsic pontine glioma line)
How it was run: as §1

Row | Structure (SMILES) | growth inhibition (DIPGX29) | growth inhibition (DIPGX37) | growth inhibition (DIPGX7) | growth inhibition (DIPGX9) | growth inhibition (HGGX39) | growth inhibition (HGGX6) | growth inhibition (HNSC) | growth inhibition (SUDIPGIV) | growth inhibition (SUDIPGVI) | growth inhibition (SUDIPGXIII)
1 | C=CC[C@@H]1/C=C(\C)C[C@H](C)C[C@H](OC)[C@H]2O[C@@](O)(C(=O)C(=O)N3CCCC[C@H]3C(=O)O[C@H](/C(C)=C/[C@@H]3CC[C@@H](O)[C@H](OC)C3)[C@H](C)[C@@H](O)CC1=O)[C@H](C)C[C@@H]2OC | 1.19% | -1.52% | 3.82% | 4.63% | 9.14% | 3.03% | 6.43% | 4.72% | 5.58% | 2.59%
2 | CC1CCc2c(N3CCC(O)CC3)c(F)cc3c(=O)c(C(=O)O)cn1c23 (stereo not given) | 1.83% | 2.99% | 1.32% | 2.53% | 3.35% | 2.89% | 4.09% | 0.692% | 3.03% | -1.17%
3 | COc1c(N2CCNC(C)C2)c(F)cc2c(=O)c(C(=O)O)cn(C3CC3)c12 (stereo not given) | 0.952% | -1.73% | 2.3% | 1.28% | 4.77% | 0.493% | 8.87% | 1% | 2.31% | 1.42%
4 | C[C@H]1NC(=O)NC1=O | -0.365% | 0.903% | -1.69% | -0.744% | -0.268% | 0.316% | -0.248% | -0.465% | 1.41% | 0.834%
5 | CN(C)CCc1c[nH]c2ccc(CS(=O)(=O)N3CCCC3)cc12 | 1.96% | 3.12% | 1.45% | 1.71% | 2.56% | 3.04% | 1.98% | 0.896% | 3.66% | -0.309%
6 | COc1ccc2c(c1)c(CC(=O)O)c(C)n2C(=O)c1ccc(Cl)cc1 | -3.09% | -0.682% | 0.11% | -3.3% | -3.42% | -2.79% | -3.23% | -6.71% | -7.35% | 2.32%
7 | CCOC(CN1CCN(CC(C)C(=O)c2ccccc2)CC1)c1ccccc1 (stereo not given) | -0.933% | -1.59% | -1.24% | -0.121% | 2.63% | 1.64% | -3.21% | -1.87% | -0.901% | 13.1%
8 | O=C(Nc1c(Cl)cncc1Cl)c1ccc(OC(F)F)c(OCC2CC2)c1 | 2.05% | 4.42% | 2.92% | 2.71% | 4.08% | 2.51% | 2.92% | 7.2% | 6.56% | -0.978%
9 | CN1CCN2c3ncccc3Cc3ccccc3C2C1 (stereo not given) | -2.74% | -1.56% | -0.7% | -1.19% | 1.93% | -2.31% | 2.94% | -0.123% | -5.43% | -0.736%
10 | CCCCNC(=O)NS(=O)(=O)c1ccc(C)cc1 | -0.968% | 2.64% | -0.647% | 1.33% | 2.32% | -1.26% | 8.77% | 1.65% | 2.09% | -0.858%
11 | C[C@@H]1CCN(C(=O)CC#N)C[C@@H]1N(C)c1ncnc2[nH]ccc12 | 0.671% | -1.72% | 0.986% | -0.0672% | 1.55% | -3.29% | 19.9% | -0.0962% | -2.08% | 1.44%
12 | C=C1c2c(Cl)ccc(O)c2C(=O)C2=C(O)[C@]3(O)C(=O)C(C(N)=O)=C(O)[C@@H](N(C)C)[C@@H]3[C@@H](O)[C@H]12.O=C(O)c1cc(S(=O)(=O)O)ccc1O | 3.13% | 1.57% | 2.88% | 2.29% | 8.03% | 6.26% | 8.17% | 7.96% | 4.89% | 3.19%
13 | CCC(=O)NCC[C@@H]1CCc2ccc3c(c21)CCO3 | -0.665% | -0.134% | 1.26% | 0.325% | 1.29% | -0.174% | 3.01% | 0.00903% | 1.36% | 0.726%
14 | C[C@]12CCC3=C4CCC(=O)C=C4CC[C@H]3[C@@H]1CC[C@@]2(O)CC#N | 1.43% | -1.59% | -0.302% | 0.24% | 0.279% | -1.72% | 0.249% | -0.958% | 1.03% | 0.668%
15 | Oc1ccc(/C=C/c2cc(O)cc(O)c2)cc1 | 2.03% | -0.532% | 4.05% | 1.48% | 1.37% | 2.36% | 3.97% | -5.92% | 1.29% | -0.764%
16 | O=C(O)C[C@H](O)C[C@H](O)/C=C/c1c(C2CC2)nc2ccccc2c1-c1ccc(F)cc1 | 16.1% | -2.02% | 38.6% | 7.33% | 48.3% | 30.8% | 56.2% | 39.9% | 33.5% | 32.8%
17 | Cc1cc(=O)[nH]c(=S)[nH]1 | 0.66% | -0.151% | 2.93% | 1.41% | 3.23% | 0.504% | 4.39% | 2.24% | 4.36% | 1.21%
18 | Nc1nc(=O)n([C@@H]2CS[C@H](CO)O2)cc1F | 0.68% | 3.05% | 1.33% | 1.75% | 1.6% | 0.276% | 0.206% | -0.429% | 2.25% | -2.25%
19 | CC(C(=O)O)c1ccc2c(c1)CC(=O)c1ccccc1S2 (stereo not given) | 1.3% | 4.16% | 2.06% | 1.25% | 2.45% | 2.99% | 1.66% | -1.48% | 4.71% | 0.56%
20 | NC[C@@H]1O[C@H](O[C@H]2[C@@H](O)[C@H](O[C@@H]3[C@@H](O)[C@H](N)C[C@H](N)[C@H]3O[C@H]3O[C@H](CN)[C@@H](O)[C@H](O)[C@H]3N)O[C@@H]2CO)[C@H](N)[C@@H](O)[C@@H]1O | 0.966% | 0.68% | 1.55% | 0.402% | 2.24% | -1.34% | 20.2% | 2.53% | -6.55% | -0.235%

From the supplement of paper PMC8253809
